Laboratory results from PubChem BioAssay (NCATS).
Inconclusive results are not listed. Entries that show only a call come without a potency. The source made the active and inactive calls. Calls come from the whole dose curve; as a rule, active = well fitted curve in the direction sought with a large enough effect; inconclusive = small, poorly fitted or top-dose-only effect, or another doubt; inactive = no such curve, though single readings can be large or run the other way.

What follows are compounds tested against Ferritin light chain (Equus caballus) (UniProt P02791) (assay: qHTS Validation Assay for Identification of Novel General Anesthetics (AID 2323)). Settings: horse apoferritin, anesthetic-site fluorescent probe displacement; series mostly up to 76.9 µM.
Source text: Source: NIH Chemical Genomics Center [NCGC]
Assay Submitter: Roderic Eckenhoff, University of Pennsylvania
Screening Center PI: Christopher P. Austin, NIH
Probe Development: NIH Chemical Genomics Center [NCGC]
Anesthetic development has remained a largely empirical process. There are growing concerns about the cognitive effects of known general anesthetics and acceleration of the onset of neurodegenerative disease. The compounds' toxicity and multiple specific binding targets in the mammalian brain [4] has made them less attractive as drug leads. In this assay, a GABAergic mimetic model system, apoferritin and a profluorescent 1-aminoanthracene ligand (1-AMA), was used to construct a competitive binding assay for identification of novel general anesthetics. The assay was validated for 1-AMA using other known anesthetics, such as isoflurane (CID:3763) and propofol (CID: 4943), [6].
[1] S.L. Bianchi, T. Tran, C. Liu, S. Lin, Y. Li, J.M. Keller, R.G. Eckenhoff, and M.F. Eckenhoff, Brain and behavior changes in 12-month-old Tg2576 and nontransgenic mice exposed to anesthetics. Neurobiol Aging 29 (2008) 1002-10.
[2] Z. Xie, Y. Dong, U. Maeda, R.D. Moir, W. Xia, D.J. Culley, G. Crosby, and R.E. Tanzi, The inhalation anesthetic isoflurane induces a vicious cycle of apoptosis and amyloid beta-protein accumulation. J Neurosci 27 (2007) 1247-54.
[3] P. Honegger, and J.M. Matthieu, Selective toxicity of the general anesthetic propofol for GABAergic neurons in rat brain cell cultures. J Neurosci Res 45 (1996) 631-6.
[4] M.F. Eckenhoff, K. Chan, and R.G. Eckenhoff, Multiple specific binding targets for inhaled anesthetics in the mammalian brain. J Pharmacol Exp Ther 300 (2002) 172-9.
[5] C.A. Butts, J. Xi, G. Brannigan, A.A. Saad, S.P. Venkatachalan, R.A. Pearce, M.L. Klein, R.G. Eckenhoff, and I.J. Dmochowski, Identification of a fluorescent general anesthetic, 1-aminoanthracene. Proc Natl Acad Sci U S A 106 (2009) 6501-6.
[6] W.A. Lea, J. Xi, A. Jadhav, L. Lu, C.P. Austin, A. Simeonov, and R.G. Eckenhoff, A high-throughput approach for identification of novel general anesthetics. PLoS One 4 (2009) e7150.
Three uL of reagents (free 1-AMA (50% saturated solution of 1-aminoanthracene
in PBS) in columns 3, 4 as negative control and 1-AMA/apoferritin mixture (10 uM horse-spleen apoferritin in 50% saturated 1-aminoanthracene in PBS) in columns 1, 2, 5-48) was dispensed into 1536-well Greiner black assay plates. Compounds (23 nL) were transferred via Kalypsys pintool equipped with 1,536-pin array (10 nL slotted pins, V&P Scientific, San Diego, CA). Titration of the positive control, propofol, were delivered via pin transfer from separate control plates to the 2nd column of each assay plate. The starting concentration of the control, dissolved in DMSO, was at 160 mM, followed by two-fold dilution points in duplicate, for a total of 16 concentrations. The plates were incubated for 10 min at room temperature, and then read on an EnVision HTS multilabel reader (Perkin-Elmer, Waltham, MA) (end point read, 3 min/plate) using Fura2 BFP excitation filter (380 nm, bandwidth 10 nm) and fluorescein emission filter (535 nm, bandwidth 25 nm) set. A LANCE/DELFIA dichroic mirror with a cutoff wavelength at 400 nm was used to maximize signal accuracy and strength. Vehicle-only plates, with DMSO being pin-transferred to the entire column 5-48 compound area, were inserted uniformly at the beginning and the end of each library in order to monitor for and record any shifts in the background. Activity was computed as the normalized fluorescence response relative to free 1-AMA and 1-AMA/apoferritin complex values. Concentration-effect relationships were derived by using curve fitting algorithms developed in-house (http://ncgc.nih.gov/pub/openhts/). A four parameter Hill equation was fitted to the concentration-response data by minimizing the residual error between the modeled and observed responses.
Potency is the fitted concentration of half-maximal effect.

Sequence of Ferritin light chain (Equus caballus) (P02791 2-175 limits assumed): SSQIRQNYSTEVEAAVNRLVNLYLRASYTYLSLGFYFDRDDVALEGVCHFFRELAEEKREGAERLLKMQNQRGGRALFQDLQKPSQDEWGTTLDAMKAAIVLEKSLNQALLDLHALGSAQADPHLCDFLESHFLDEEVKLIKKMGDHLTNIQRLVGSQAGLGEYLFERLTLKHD

SMILES	Potency
CCCN1CCc2cccc3c2C1Cc1ccc(O)c(O)c1-3 (stereo not given)	inactive
COc1ccc2c(c1O)-c1cccc3c1C(C2)N(C)CC3 (stereo not given)	inactive
C[C@]12CC[C@H](O)CC1=CCC1C2CC[C@]2(C)C(=O)CC[C@@H]12 (stereo not given in full)	inactive
CCc1c(C(=O)OC)ncc2[nH]c3cc(OC)c(OC)cc3c12	inactive
C[C@]12CC[C@H](OS(=O)(=O)O)CC1=CCC1C2CC[C@]2(C)C(=O)CC[C@@H]12 (stereo not given in full)	inactive
Nc1ncnc2c1ncn2[C@@H]1O[C@H](COP(=O)(O)CP(=O)(O)OP(=O)(O)O)[C@H](O)[C@H]1O	inactive
CC12CCC3C(CCC4=C(O)C(=O)CCC43C)C1CCC2=O (stereo not given)	inactive
CCCN1CCC[C@@H](c2cccc(C#N)c2)C1	inactive
CC(C)(O)C1C2OC(=O)C1[C@]1(O)C[C@H]3O[C@]34C(=O)O[C@H]2[C@]14C (stereo not given in full) (tested in a mixture with another compound)	inactive
CCCN(CCC)[C@@H]1CCc2c(F)ccc(O)c2C1	inactive
NC(Cn1ccc(=O)[nH]c1=O)C(=O)O (stereo not given)	inactive
C=CCN1CCc2cccc3c2C1Cc1ccc(O)c(O)c1-3 (stereo not given)	inactive
Oc1cc2c(cc1O)[C@H]1c3ccccc3CNC1CC2 (stereo not given in full)	inactive
CCN(CC)C(=O)N[C@@H]1C[C@@H]2c3cccc4[nH]cc(c34)C[C@H]2N(C)C1	inactive
CCNC(=O)[C@H]1O[C@@H](n2cnc3c(N)ncnc32)[C@H](O)[C@H]1O	inactive
CCCN1CCC[C@@H]2Cc3n[nH]cc3C[C@H]21	inactive
CN1CCC23CCCC[C@H]2C1Cc1ccc(O)cc13 (stereo not given in full)	inactive
CCCC[N+]1(C)C2CC(OC(=O)C(CO)c3ccccc3)CC1C1OC12 (stereo not given)	inactive
C[C@H]1OC[C@@H](C[N+](C)(C)C)O1	inactive
CN1C[C@@H](CS(=O)(=O)N(C)C)C[C@@H]2c3cccc4c3c(cn4C)C[C@H]21	inactive

SMILES	Potency
CCN1C[C@]2(C)CC[C@H](O)[C@@]34[C@@H]5C[C@@H]6[C@@H](OC)C[C@@](O)(C5[C@H]6O)[C@@H](C[C@@H]23)[C@@H]14	inactive
CCCN1CCCC(c2cccc(O)c2)C1 (stereo not given)	inactive
COc1cc(C[C@@H](C)N)c(OC)cc1I	inactive
COC(=O)C(N)CCCN=C(N)N[N+](=O)[O-] (stereo not given)	inactive
CCC(CO)NC(=O)[C@@H]1C=C2c3cccc4[nH]cc(c34)C[C@H]2N(C)C1 (stereo not given in full)	inactive
COc1cc(C=C(C#N)C#N)cc(O)c1O	inactive
C=CCN1CC[C@@]2(C)c3cc(O)ccc3CC1[C@@H]2C	inactive
O=C(OC1CCN(CCCl)CC1)C(c1ccccc1)c1ccccc1	inactive
CC[C@@H](CO)NC(=O)[C@H]1C=C2c3cccc4c3c(cn4C)C[C@H]2N(C)C1	inactive
O=C(O)C1C2CCC(O2)C1C(=O)O (stereo not given)	inactive
NNCc1cccc(O)c1	inactive
CCCN1CCc2cc(O)cc3c2C1Cc1ccc(O)c(O)c1-3 (stereo not given)	inactive
Oc1ccc2c3c1O[C@H]1[C@@H](O)CC[C@@]4(O)C(C2)N(CC2CCC2)CCC314 (stereo not given in full)	inactive
C[N+]1(C)C2CC(OC(=O)C(CO)c3ccccc3)CC1C1OC12 (stereo not given)	inactive
CC1Cc2cc3c(cc2C(c2ccc(N)cc2)=NN1)OCO3 (stereo not given)	inactive
NCC#Cc1ccccc1	inactive
C[C@@H]1O[C@@H](O[C@H]2C[C@@H](O)[C@]3(CO)[C@H]4[C@H](O)C[C@]5(C)[C@@H]([C@@H]6COC(=O)C6)CC[C@]5(O)[C@@H]4CC[C@]3(O)C2)[C@H](O)[C@H](O)[C@H]1O	inactive
C[C@H]1C2Cc3ccc(O)cc3[C@]1(C)CCN2CC1CC1	inactive
N.N.N.N.N.N.N.N.N.N.N.N.N.N.O.O.[Cl-].[Cl-].[Cl-].[Cl-].[Cl-].[Cl-].[Ru].[Ru].[Ru]	25.1 µM (active)
CC(C)[C@@]1(NC(=O)[C@@H]2C[C@@H]3c4cccc5[nH]cc(c45)C[C@H]3N(C)C2)O[C@@]2(O)C3CCCN3C(=O)[C@H](Cc3ccccc3)N2C1=O (stereo not given in full)	inactive
